Measurements from PubChem BioAssay (NCATS).
Inconclusive results are not listed. Unless noted, calls follow the shape of the dose curve; as a rule, active = well fitted curve in either direction with a large enough effect (not every such curve was filed as active); inconclusive = small, poorly fitted or top-dose-only effect, or another doubt; inactive = flat fitted curve, though single readings scatter.

Experiments:
[1] = AP1 Signaling Pathway (AID 357); settings: ME-180 AP-1-bla reporter, EGF-induced, beta-lactamase ratio, 5 h; at 17.2 µM (top of the series) unless noted;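 also: ME-180 reporter cells stimulated with EGF at its EC50 level; % is scaled to controls: 0 for no effect and ±100 for the full control effect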
In short: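 Read-out was the 460nm/530nm emission ratio (excitation 405nm) after CCF4 loading for 2.5 hours at room temperature. Cells carried an AP-1-driven beta-lactamase reporter, were stimulated with EC50 EGF plus compound for 5 hours, and AC50 values came from titrations.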

[2] = NFAT Signaling Pathway (AID 444); settings: Jurkat NFAT-bla M1, carbachol, beta-lactamase ratio, 5 h; at 17.2 µM (top of the series) unless noted;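 also: carbachol stimulus at about its EC50 of 1 µM final; % is scaled to controls: 0 for no effect and ±100 for the full control effect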
In short: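 Jurkat cells with NFAT-driven β-lactamase reporter and co-expressed M1 receptor, stimulated with carbachol (final 1 uM, ~EC50), compound titration, 5 h at 37 °C. CCF4 loaded 1 h at RT; 460/530 nm ratio gave %activity and AC50.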

[3] = Stat Signaling Pathway (AID 446); settings: ME-180 SIE beta-lactamase reporter, IL-6 stimulated, 5 h; at 17.2 µM (top of the series) unless noted;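 also: ME-180 cervical cancer cells given 40 pM IL-6 alongside compound; SIE-controlled beta-lactamase reporter measured as 460/530 nm FRET emission ratio; % is scaled to controls: 0 for no effect and ±100 for the full control effect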
In short: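 ME-180 cells carrying a SIE-driven beta-lactamase reporter are stimulated with 40 pM IL-6 for 5 h at 37C in the presence of compound. The 460/530 nm FRET substrate ratio is read after 2.5 h at RT. Data are normalised to 300 pM IL-6 and to 125 nM JAK inhibitor controls.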

[4] = molecular target: Glucocorticoid receptor (Homo sapiens) (UniProt P04150); assay: GR-GFP Redistribution (AID 450;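 active = compounds whose dose series gives a full or clear partial fitted curve of increased nuclear translocation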; also: potency is read from the fitted curve at half-maximal effect)
Sequence of Glucocorticoid receptor (Homo sapiens) (P04150 whole entry, looked up): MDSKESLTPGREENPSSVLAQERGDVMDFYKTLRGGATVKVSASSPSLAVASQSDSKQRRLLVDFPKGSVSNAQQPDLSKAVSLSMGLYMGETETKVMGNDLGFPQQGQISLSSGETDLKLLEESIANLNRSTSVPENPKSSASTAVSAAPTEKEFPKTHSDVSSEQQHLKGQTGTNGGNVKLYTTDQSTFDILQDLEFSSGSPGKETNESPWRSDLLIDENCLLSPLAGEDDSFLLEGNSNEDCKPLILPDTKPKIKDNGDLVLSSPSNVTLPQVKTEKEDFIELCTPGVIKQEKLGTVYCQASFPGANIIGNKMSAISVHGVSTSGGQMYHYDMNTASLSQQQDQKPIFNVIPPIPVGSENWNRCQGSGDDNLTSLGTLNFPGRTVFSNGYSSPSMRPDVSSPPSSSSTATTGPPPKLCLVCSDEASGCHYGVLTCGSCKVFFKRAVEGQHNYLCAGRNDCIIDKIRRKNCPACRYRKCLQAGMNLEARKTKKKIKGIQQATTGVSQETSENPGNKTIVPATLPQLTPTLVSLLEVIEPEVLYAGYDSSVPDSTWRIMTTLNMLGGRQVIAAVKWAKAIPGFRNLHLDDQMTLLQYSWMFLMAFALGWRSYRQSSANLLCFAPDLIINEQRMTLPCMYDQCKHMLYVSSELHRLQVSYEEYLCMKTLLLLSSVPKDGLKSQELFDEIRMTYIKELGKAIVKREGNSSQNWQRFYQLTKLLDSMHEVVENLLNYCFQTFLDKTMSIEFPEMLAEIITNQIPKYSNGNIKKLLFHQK

Cc1ccc(-n2[nH]c(C)c(C=Nc3cc(C)ccn3)c2=O)cc1
inactive: activity change, negative = inhibition [1] 2.52% | activity change, negative = inhibition [2] -2.28% | activity, negative = inhibition [3] 4.82% | Potency [4] > 20.6 µM

CC1(C)CC(=O)C2=C(C1)OC(N)=C(C#N)C2C1C=CCCC1 (centres undefined)
inactive: activity change, negative = inhibition [1] 3.93% | activity change, negative = inhibition [2] 24.4% | activity, negative = inhibition [3] -5.68% | Potency [4] > 20.6 µM

COC(=O)CN(c1cc(OC)ccc1OC)S(=O)(=O)c1ccc(OC)c(OC)c1
inactive: activity change, negative = inhibition [1] -25.5% | activity change, negative = inhibition [2] 4.34% | activity, negative = inhibition [3] -5.92% | Potency [4] > 20.6 µM

CCOC(=O)c1c(NC(=O)CN2CCOCC2)sc2c1CC(C)(C)OC2
inactive: activity change, negative = inhibition [1] -15.6% | activity change, negative = inhibition [2] 12.7% | activity, negative = inhibition [3] -6.32% | Potency [4] > 20.6 µM

CCOC(=O)c1ccc(CC2S/C(=C(\C#N)C(C)=O)NC2=O)cc1 (centres undefined)
inactive: activity change, negative = inhibition [1] -24.1% | activity change, negative = inhibition [2] 13.3% | activity, negative = inhibition [3] -21.4% | Potency [4] > 20.6 µM

CC12CCC(=O)N1c1c(sc3nc(N4CCOCC4)c4c(c13)CCCC4)C(=O)N2 (centres undefined)
inactive: activity change, negative = inhibition [1] -25.1% | activity change, negative = inhibition [2] 8.35% | activity, negative = inhibition [3] -5.31% | Potency [4] > 20.6 µM

CCOC(=O)C1=C(C(C)=O)C(c2cccnc2)C(C#N)=C(N)O1 (centres undefined)
inactive: activity change, negative = inhibition [1] 29.3% | activity change, negative = inhibition [2] -19% | activity, negative = inhibition [3] -12.3% | Potency [4] > 20.6 µM

O=C(C1=C(O)C(=O)N(CCCN2CCOCC2)C1c1ccccn1)c1cccs1 (centres undefined)
inactive: activity change, negative = inhibition [1] -0.154% | activity change, negative = inhibition [2] -1.18% | activity, negative = inhibition [3] -0.582% | Potency [4] > 20.6 µM

O=S(=O)(c1ccccc1)N(CC(O)CN1CCCCC1)c1ccccc1 (centres undefined)
inactive: activity change, negative = inhibition [1] -4.48% | activity change, negative = inhibition [2] -23% | activity, negative = inhibition [3] 3.01% | Potency [4] > 20.6 µM

C/C(=N\O)C(=O)NCCCn1ccnc1
inactive: activity change, negative = inhibition [1] 16.3% | activity change, negative = inhibition [2] 1.22% | activity, negative = inhibition [3] 16.8% | Potency [4] > 20.6 µM

CCOC(=O)CCc1c(C)c(C#N)c2nc3ccccc3n2c1-n1ccnc1
inactive: activity change, negative = inhibition [1] -6.27% | activity change, negative = inhibition [2] 10% | activity, negative = inhibition [3] 14.7% | Potency [4] > 20.6 µM

CCCOC(=O)CSC1=C(C#N)C(c2ccccc2OC)C(C#N)C(=O)N1 (centres undefined)
inactive: activity change, negative = inhibition [1] -16.4% | activity change, negative = inhibition [2] 13.9% | activity, negative = inhibition [3] -22.7% | Potency [4] > 20.6 µM

Cc1ccc(OCC(=O)NCC(=O)n2nc(C)cc2C)cc1
inactive: activity change, negative = inhibition [1] -4.61% | activity change, negative = inhibition [2] -11.6% | activity, negative = inhibition [3] -3.12% | Potency [4] > 20.6 µM

CCOc1cc(CN2CCOCC2)cc(C(C)=O)c1
inactive: activity change, negative = inhibition [1] 14.3% | activity change, negative = inhibition [2] -4.27% | activity, negative = inhibition [3] 1.95% | Potency [4] > 20.6 µM

COc1ccc(C=NCCCN2CCOCC2)cc1
inactive: activity change, negative = inhibition [1] -8.54% | activity change, negative = inhibition [2] -2.1% | activity, negative = inhibition [3] -3.86% | Potency [4] > 20.6 µM

CCOC(=O)c1c(C)n(C)c2ccc(O)c(S(=O)(=O)c3ccccc3)c12
inactive: activity change, negative = inhibition [1] -9.19% | activity change, negative = inhibition [2] 2.35% | activity, negative = inhibition [3] 11.2% | Potency [4] > 20.6 µM

CCOC(=O)CSc1nc(-c2ccc3c(c2)OCO3)ccc1C#N
inactive: activity change, negative = inhibition [1] 7.89% | activity change, negative = inhibition [2] 18.5% | activity, negative = inhibition [3] 4.79% | Potency [4] > 20.6 µM

CCOc1ccc(-c2nc(C#N)c(NCC(C)C)o2)cc1
inactive: activity change, negative = inhibition [1] -22.8% | activity change, negative = inhibition [2] -3.57% | activity, negative = inhibition [3] -7.96% | Potency [4] > 20.6 µM

O=C(Nc1ccccc1)c1cc(N2CCOCC2)nc2ccccc12
inactive: activity change, negative = inhibition [1] 2.4% | activity change, negative = inhibition [2] 13.1% | activity, negative = inhibition [3] 1.13% | Potency [4] > 20.6 µM

CCOC(=O)Cc1[nH]nc2c1C(c1cc(OC)ccc1OC)C(C#N)=C(N)O2 (centres undefined)
inactive: activity change, negative = inhibition [1] -11.5% | activity change, negative = inhibition [2] -0.329% | activity, negative = inhibition [3] -9.93% | Potency [4] > 20.6 µM

CC(=O)c1cc2c(=O)c3ccccc3oc2nc1C
inactive: activity change, negative = inhibition [1] -1.73% | activity change, negative = inhibition [2] -16.9% | activity, negative = inhibition [3] 7.33% | Potency [4] > 20.6 µM

COC(=O)CCc1c(C)[nH]c(C(=O)OCc2ccccc2)c1C
inactive: activity change, negative = inhibition [1] -13.9% | activity change, negative = inhibition [2] -4.78% | activity, negative = inhibition [3] 5.36% | Potency [4] > 20.6 µM

NC(=O)c1ccccc1OCCOCCOCCOc1ccccc1C(N)=O
inactive: activity change, negative = inhibition [1] -9.33% | activity change, negative = inhibition [2] -4.35% | activity, negative = inhibition [3] -0.51% | Potency [4] > 20.6 µM

CCCCCCC(=O)N1CCN(c2cc3c(cc2F)c(=O)c(C(=O)O)cn3CC)CC1
inactive: activity change, negative = inhibition [1] -1.28% | activity change, negative = inhibition [2] 7.84% | activity, negative = inhibition [3] 0.48% | Potency [4] > 20.6 µM

Fc1ccc(OCCOCCNCC2CCCO2)cc1 (centres undefined)
inactive: activity change, negative = inhibition [1] 12.2% | activity change, negative = inhibition [2] -14.1% | activity, negative = inhibition [3] 21.6% | Potency [4] > 20.6 µM

Cc1nnc2n(Cc3ccccc3)c(=O)c3c4c(sc3n12)CN(Cc1ccccc1)CC4
inactive: activity change, negative = inhibition [1] 3.27% | activity change, negative = inhibition [2] -8.71% | activity, negative = inhibition [3] 5.01% | Potency [4] > 20.6 µM

CCOC(=O)c1sc(-n2[nH]c(C)cc2=O)nc1C
inactive: activity change, negative = inhibition [1] -2.34% | activity change, negative = inhibition [2] 8.32% | activity, negative = inhibition [3] 1.64% | Potency [4] > 20.6 µM

O=c1oc2c(CN3CCCCC3)c(O)ccc2c2c1CCCCC2
inactive: activity change, negative = inhibition [1] 2.02% | activity change, negative = inhibition [2] -25.5% | activity, negative = inhibition [3] 9.48% | Potency [4] > 20.6 µM

Cc1nc(NS(=O)(=O)c2ccccc2)sc1NC(=O)OC(C)C
inactive: activity change, negative = inhibition [1] 3.92% | activity change, negative = inhibition [2] -1.13% | activity, negative = inhibition [3] 3.96% | Potency [4] > 20.6 µM

COc1ccc(-n2ccc(=O)c3c2CCCC3=O)cc1
inactive: activity change, negative = inhibition [1] 1.82% | activity change, negative = inhibition [2] 1.88% | activity, negative = inhibition [3] 3.34% | Potency [4] > 20.6 µM

CC1(C)CC(=O)C(C2=NC(C)(C)Cc3ccccc32)=C(O)C1
inactive: activity change, negative = inhibition [1] 2.44% | activity change, negative = inhibition [2] 2.48% | activity, negative = inhibition [3] 0.129% | Potency [4] > 20.6 µM

CCOc1ccc(C2=Nn3c(nnc3-c3cccnc3)SC2)cc1
inactive: activity change, negative = inhibition [1] 3.18% | activity change, negative = inhibition [2] -2.85% | activity, negative = inhibition [3] -4.46% | Potency [4] > 20.6 µM

C=CCSc1nc(C)c(CC=C)c(=O)[nH]1
inactive: activity change, negative = inhibition [1] -0.627% | activity change, negative = inhibition [2] -22.4% | activity, negative = inhibition [3] 0.0275% | Potency [4] > 20.6 µM

CC1(C)CC(=O)C(C=N)=C(O)C1
inactive: activity change, negative = inhibition [1] -5.44% | activity change, negative = inhibition [2] 1.7% | activity, negative = inhibition [3] 2.78% | Potency [4] > 20.6 µM

CCN(CC)CCN1C(=O)C(=O)/C(=C(/O)c2ccc(F)cc2)C1c1cccnc1 (centres undefined)
inactive: activity change, negative = inhibition [1] 12.6% | activity change, negative = inhibition [2] 3.02% | activity, negative = inhibition [3] -0.766% | Potency [4] > 20.6 µM

CCNC(=O)N(C(=O)NCC)n1c(C)nnc1C
inactive: activity change, negative = inhibition [1] 6.49% | activity change, negative = inhibition [2] -11.9% | activity, negative = inhibition [3] 12.4% | Potency [4] > 20.6 µM

COc1cccc(Cn2c(NCC(C)C)nc3c2c(=O)n(C)c(=O)n3C)c1
inactive: activity change, negative = inhibition [1] 15.5% | activity change, negative = inhibition [2] -1.36% | activity, negative = inhibition [3] -6% | Potency [4] > 20.6 µM

COc1cccc(C2C(C(=O)c3cc4ccccc4o3)=C(O)C(=O)N2CCN(C)C)c1OC (centres undefined)
inactive: activity change, negative = inhibition [1] 8.36% | activity change, negative = inhibition [2] 1.15% | activity, negative = inhibition [3] -6.68% | Potency [4] > 20.6 µM

COC(=O)CSc1nc(N)c2c3c(sc2n1)CCCC3
inactive: activity change, negative = inhibition [1] -0.00134% | activity change, negative = inhibition [2] -7.55% | activity, negative = inhibition [3] 29.8% | Potency [4] > 20.6 µM

Cc1nc(NS(=O)(=O)c2ccccc2)sc1NC(=O)OCCN(C)C
inactive: activity change, negative = inhibition [1] -8.74% | activity change, negative = inhibition [2] 13.4% | activity, negative = inhibition [3] 0.248% | Potency [4] > 20.6 µM

C=CCc1c(C)c(C#N)c2nc3ccccc3n2c1N1CCN(C)CC1
inactive: activity change, negative = inhibition [1] -17.1% | activity change, negative = inhibition [2] 4.5% | activity, negative = inhibition [3] 3.98% | Potency [4] > 20.6 µM

Cn1c2c(c(=O)n(C)c1=O)C(NC(=O)c1cccs1)(C(F)(F)F)C(=O)N2 (centres undefined)
inactive: activity change, negative = inhibition [1] -2.19% | activity change, negative = inhibition [2] 12.3% | activity, negative = inhibition [3] 5.6% | Potency [4] > 20.6 µM

COc1nnnc2c1sc1nc(N3CCOCC3)c3c(c12)CC(C)(C)OC3
inactive: activity change, negative = inhibition [1] -3.49% | activity change, negative = inhibition [2] -9.1% | activity, negative = inhibition [3] -7.42% | Potency [4] > 20.6 µM

CC(C(=O)N(C)C)N(C#N)c1nc(N(C)C)nc(N(C)C)n1 (centres undefined)
inactive: activity change, negative = inhibition [1] 1.24% | activity change, negative = inhibition [2] 2.25% | activity, negative = inhibition [3] -6.97% | Potency [4] > 20.6 µM

O=c1[nH]cnc2c1cnn2Cc1ccccc1
inactive: activity change, negative = inhibition [1] 2.81% | activity change, negative = inhibition [2] -7.78% | activity, negative = inhibition [3] 6.19% | Potency [4] > 20.6 µM

C[C@]12CC[C@@H]3c4ccc(O[C@@H]5O[C@H](C(=O)O)[C@@H](O)[C@H](O)[C@H]5O)cc4CC[C@H]3[C@@H]1C[C@@H](O)[C@@H]2O
inactive: activity change, negative = inhibition [1] 4.45% | activity change, negative = inhibition [2] -30% | activity, negative = inhibition [3] 11.5% | Potency [4] > 20.6 µM
